The results in this text go back to publication PMC5540273 (PLoS ONE, 2017).

In one experiment the test system is T1, ERK1.
T1 construct: gene MAPK3

Another experiment concerns T2, ERK5.
T2 construct: gene MAPK7

A further experiment has as its system T3, ERK8.
T3 construct: gene MAPK15

The next experiment relates to T4, GRK2.
T4 construct: gene ADRBK1

Another experiment has as its system T5, GRK3.
T5 construct: gene ADRBK2

In another experiment the test system is T6, HASPIN.
T6 construct: gene GSG2
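Also: kd values determined as follow-up on hits from a single-replicate KINOMEscan panel screen.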

Take `Cc1ccc(O)cc1Nc1cc(C(F)(F)F)nc2ccc(-c3ccncc3)cc12` [GW630823]: the Kd with EPHA7 was above 10 µM. Regarding `Cn1ccc2ncnc(Nc3ccc(Oc4cccc(Cl)c4)c(Cl)c3)c21`, the Kd with EPHA7 and in the experiment with EPHA8 was above 10 µM each time. `Nc1n[nH]c2nnc(-c3ccccc3)cc12` [SB-517389]: the values for the Kd in the experiment with EPHB2 and with HIPK3 were above 10 µM and 0.29 µM, respectively. For `CC(C)(C)OC(=O)NC1CCCN(c2cc(-c3ccc4c(N)n[nH]c4c3)nc(N)n2)C1` (stereo not shown) [GSK2286096], in the experiment with EPHB2, the Kd is above 10 µM. With `Nc1nc(-c2ccc3c(N)n[nH]c3c2)cc(N2CCC[C@@H](C(=O)Nc3ccccc3)C2)n1.O=C(O)C(F)(F)F.O=C(O)C(F)(F)F` [GSK2288359], in the experiment with ERK1, the Kd amounted to 5.3 µM. Still for that read-out and setting: the same measure for `O=C(Nc1ccccc1F)NC1CCN(c2ccnc(Nc3ccc(F)cc3)n2)C1` (stereo not shown) [GSK1379722]: above 10 µM. On to `Cc1ccc(C)c(NC(=O)NCCNc2ccnc(Nc3ccc(F)cc3)n2)c1` [GSK1379878], for which the Kd with ERK5 is above 10 µM.

With `Cc1ccc(NC(=O)c2cccc(C#N)c2)cc1-c1ccc(C(=O)Nc2ccncc2)cc1` [GSK1398463], the values for the Kd in the experiment on ERK5 and in the experiment with FRK were above 10 µM and 0.19 µM, respectively. `c1ccc(-c2ccc3c(-c4ccnc(Nc5ccc6c(c5)OCCO6)n4)cnn3n2)cc1` [GW818941]: in the experiment with ERK8, the affinity, expressed as Kd, was 0.67 µM. `O=C(Nc1ccccc1)Nc1ccc(Oc2ccc3nccn3n2)cc1` showed a Kd in the experiment with ERN1 above 10 µM. As to `FC(F)(F)c1ccc(-c2nn3ncccc3c2-c2ccnc(Nc3cccc(C(F)(F)F)c3)n2)cc1` [GW828205], the Kd in the experiment on FGFR2 is above 10 µM. In turn, `CCC(CC)(CC)n1cnc2c(N)ncnc21` [SKF-97620] had a Kd with FGFR2 above 10 µM. For the molecule `O=C(Nc1n[nH]c2nc(-c3ccco3)c(Br)cc12)c1ccc(CN2CCCC2)cc1.O=C(O)[C@H](O)[C@@H](O)C(=O)O` [SB-742352], in the experiment on FLT3, the Kd was determined as 0.045 µM. Regarding `COc1ccc(NC(=O)Nc2ccc(C)c(-c3ccc(C(=O)Nc4ccncc4)cc3)c2)cc1` [GSK1398475], binding with FLT3 was put at a Kd of 2.2 µM. As to `Cl.O=S(=O)(c1cccc(F)c1)c1ccc(Nc2ncnc3cc(Br)sc23)cc1Cl` [GSK306886], the Kd in the experiment with FLT4 was above 10 µM. Turning to `CCc1nc(-c2cccc(N(C)S(=O)(=O)c3ccccc3)c2)c(-c2ccnc(Nc3ccc(N4CCN(C(C)=O)CC4)nc3)n2)s1` [GSK1645895], the Kd in the experiment with GAK stood at 0.25 µM.

`COC(=O)c1c(-c2ccccc2)c2cc(Cl)ccc2c(=O)n1Cc1ccc(S(C)(=O)=O)cc1`: in the experiment on GAK, the Kd was above 10 µM. For the molecule `CNc1nccc(-c2c(-c3ccc(F)cc3)ncn2C2CCN(C)CC2)n1` [SB-222903], in the experiment with GRK2, the Kd was above 10 µM. For `COc1ccc(NC(=O)c2ccc(-c3cc(-c4nnc(C)o4)ccc3C)cc2)cc1` [GW595885], in the experiment on GRK3, the Kd is above 10 µM. On to `Cn1cc(-c2ccc3c(c2)CCN3C(=O)Cc2cccc(C(F)(F)F)c2)c2c(N)ncnc21` [GSK2606414], for which the Kd in the experiment on GRK4 is above 10 µM. The molecule `Nc1nc(-c2cccnc2)c(-c2ccnc3ccccc23)s1` [GW684083] registered a Kd with HASPIN of 0.65 µM. The same measure, in the same setting: the same measure for `Cl.Cl.c1ccc(-c2cc3ccncc3cc2OC2CCNCC2)cc1` [GSK1122999]: 0.09 µM.

For orientation: Kd means the concentration at which binding is half-saturated. Read a low Kd as tighter binding.
